Reference: PubChem BioAssay (Tox21)
Inconclusive results are not listed. Calls of active or inactive are those of the source. Unless noted, calls come from the whole dose curve; as a rule, active = well fitted curve in the direction sought with a large enough effect in the repeat runs; inconclusive = weak or mixed curves; inactive = no such curve, though single readings can be large; an effect the other way counts as inactive or inconclusive.

Legend:
[1] = qHTS RealTime-Glo MT Cell Viability Assay in HEK293 cells - 0 hour (AID 1224880); note: top concentration of the series differs between compounds; nearly all actives have a fitted effect of over 45% in size
In short: (§1)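 HEK293 cells mixed with RealTime-Glo reagents (NanoLuc plus cell-permeant prosubstrate) at 600 cells/well, preincubated 5 h at 37 C/5% CO2, then given 23 nL compound in DMSO. Nonlytic luminescence from viable cells was read at 0, 8, 16, 24, 32 and 40 h.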

[2] = A CellTox Green Cytotoxicity Assay to monitor cytotoxicity in HEK293 cells - 32 hour (AID 1224881); note: nearly all actives have a fitted effect of over 40% in size
In short: (§2)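 HEK293 cells premixed with CellTox Green dye were seeded at 600 cells/well and left 5 h at 37 C/5% CO2 before pin transfer of 23 nL compound in DMSO. Fluorescence from dye bound to dead-cell DNA was read during 40 h treatment.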

[3] = A CellTox Green Cytotoxicity Assay to monitor cytotoxicity in HepG2 cells - 0 hour (AID 1224882); note: nearly all actives have a fitted effect of over 35% in size
In short: (§3)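 HepG2 cells were seeded together with the CellTox Green dye at 600 cells/well, left 5 h at 37 C/5% CO2, then given compounds in DMSO. Fluorescence from dye bound to dead-cell DNA was read repeatedly over 40 h of treatment at 37 C.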

[4] = A CellTox Green Cytotoxicity Assay to monitor cytotoxicity in HepG2 cells - 32 hour (AID 1224883); note: nearly all actives have a fitted effect of over 50% in size
In short: as §3

[5] = A CellTox Green Cytotoxicity Assay to monitor cytotoxicity in HEK293 cells - 8 hour (AID 1224884); note: nearly all actives have a fitted effect of over 35% in size
In short: as §2

[6] = qHTS RealTime-Glo MT Cell Viability Assay in HepG2 cells - 16 hour (AID 1224885); note: nearly all actives have a fitted effect of over 50% in size
In short: (§4)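 Compound treatment began 5 h after plating HepG2 cells (600/well) with NanoLuc luciferase and prosubstrate. Plates stayed at 37 C for 40 h; luminescence was captured at six time points, 0 h through 40 h.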

[7] = qHTS RealTime-Glo MT Cell Viability Assay in HEK293 cells - 24 hour (AID 1224886); note: top concentration of the series differs between compounds; nearly all actives have a fitted effect of over 50% in size
In short: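 Quantitative high-throughput screen of the Tox21 10K library in HEK293: cells and RealTime-Glo reagents plated together, compound added at 5 h, luminescence monitored through 40 h at 37 C.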

[8] = qHTS RealTime-Glo MT Cell Viability Assay in HEK293 cells - 8 hour (AID 1224887); note: top concentration of the series differs between compounds; nearly all actives have a fitted effect of over 50% in size
In short: as §1

[9] = A CellTox Green Cytotoxicity Assay to monitor cytotoxicity in HEK293 cells - 16 hour (AID 1224888); note: nearly all actives have a fitted effect of over 35% in size
In short: as §2

[10] = qHTS RealTime-Glo MT Cell Viability Assay in HepG2 cells - 0 hour (AID 1224889); note: nearly all actives have a fitted effect of over 50% in size
In short: as §4

[11] = A CellTox Green Cytotoxicity Assay to monitor cytotoxicity in HepG2 cells - 8 hour (AID 1224890); note: nearly all actives have a fitted effect of over 45% in size
In short: as §3

[12] = qHTS assay to identify small molecule antagonists of the estrogen receptor alpha (ER-alpha) signaling pathway using the BG1 cell line in the presence of 0.1 nM 17-beta-estradiol - cell viability counter screen (AID 1259241); note: nearly all actives have a fitted effect of over 40% in size
In short: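 Following 5 days in phenol red-free medium with charcoal-stripped serum, VM7Luc4E2 cells received test compounds alongside 0.1 nM 17beta-estradiol (final) at 37C for 22 hr. Live cells were then quantified via protease-substrate fluorescence.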

[13] = qHTS assay to identify small molecule antagonists of the androgen receptor (AR) signaling pathway using the MDA cell line in the presence of 0.5 nM R1881 - cell viability counter screen (AID 1259242); note: nearly all actives have a fitted effect of over 45% in size
In short: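 MDA-kb2 cells (human breast carcinoma, stably carrying MMTV-luciferase reporter) were exposed to compounds with 0.5 nM R1881 (final) for 16 hr at 37C, 0% CO2; viability then read as live-cell protease fluorescence (CellTiter-Fluor, 30 min) in the same wells.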

[14] = qHTS assay to identify small molecule phospholipidosis (PLD) inducers (AID 1259344; active = well fitted curve in the direction sought with a large enough effect; an effect the other way counts as inactive or inconclusive)
In short: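 Phospholipidosis is scored by imaging LipidTOX-stained pits in HepG2 cells exposed to compound for 24 h at 37 C; pit counts and integrated intensities per well and per cell serve as outputs.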

[15] = qHTS assay to identify small molecule HDAC inhibitors (AID 1259364); note: nearly all actives have a fitted effect of over 45% in size; note: potency is the fitted concentration of half-maximal effect
In short: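 Wild-type HCT-116 cells were plated overnight, exposed to compounds for 2 h at 37 °C, then given HDAC-Glo class I/II luminogenic reagent for 30 min at room temperature before luminescence was read.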

[16] = qHTS assay to identify small molecule HDAC inhibitors - cell viability counter screen (AID 1259365)
In short: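 HCT-116 wild-type, overnight attachment; 2hr drug exposure, 37C; CellTiter-Glo luminescent ATP readout after 30min RT.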

[17] = qHTS assay to identify small molecule agonists of the sonic hedgehog signaling (Shh) pathway - cell viability counter screen (AID 1259366); note: nearly all actives have a fitted effect of over 50% in size
In short: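 Compounds in DMSO were pin-transferred onto 3T3 Gli1-Luc cells that had settled 4hr; plates then stood 24hr at 37C and 5% CO2. One hour before the end, CellTiter-Fluor was added and fluorescence recorded.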

[18] = qHTS assay to identify small molecule antagonists of the sonic hedgehog signaling (Shh) pathway - cell viability counter screen (AID 1259367); note: nearly all actives have a fitted effect of over 55% in size
In short: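 Cells: 3T3 Gli1-Luc, 2,000/well, 4 hr pre-incubation. Compounds in DMSO, then conditioned medium. Incubation 24 hr, 37C, 5% CO2. CellTiter-Fluor at 23 hr, 1 hr, fluorescence.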

[19] = molecular target: Estrogen receptor (Homo sapiens) (UniProt P03372); assay: qHTS assay to identify small molecule antagonists of the estrogen receptor alpha (ER-alpha) signaling pathway using the BG1 cell line in the presence of 0.1 nM 17-beta-estradiol (AID 1259244); note: nearly all actives have a fitted effect of over 50% in size
In short: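 VM7Luc4E2 cells (endogenous full-length ER-alpha, stable 4xERE-luciferase) were grown 5 days in phenol red-free medium with charcoal-stripped FBS, then exposed 22 h at 37C to compounds plus 0.1 nM (final) 17beta-estradiol; ONE-Glo luminescence read-out.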

[20] = molecular target: Androgen receptor (Homo sapiens) (UniProt P10275); assay: qHTS assay to identify small molecule antagonists of the androgen receptor (AR) signaling pathway using the MDA cell line in the presence of 0.5 nM R1881 (AID 1259243); note: nearly all actives have a fitted effect of over 50% in size
In short: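 MDA-kb2 human breast carcinoma cells carrying an MMTV-luciferase reporter (AR- and GR-responsive) were plated, rested 5 hr at 37C, dosed with compounds, then stimulated with 0.5 nM R1881 (final) for 16 hr; luminescence was read after ONE-Glo.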

Measured: Potency

Estrogen receptor (Homo sapiens), sequence (P03372 whole entry, looked up): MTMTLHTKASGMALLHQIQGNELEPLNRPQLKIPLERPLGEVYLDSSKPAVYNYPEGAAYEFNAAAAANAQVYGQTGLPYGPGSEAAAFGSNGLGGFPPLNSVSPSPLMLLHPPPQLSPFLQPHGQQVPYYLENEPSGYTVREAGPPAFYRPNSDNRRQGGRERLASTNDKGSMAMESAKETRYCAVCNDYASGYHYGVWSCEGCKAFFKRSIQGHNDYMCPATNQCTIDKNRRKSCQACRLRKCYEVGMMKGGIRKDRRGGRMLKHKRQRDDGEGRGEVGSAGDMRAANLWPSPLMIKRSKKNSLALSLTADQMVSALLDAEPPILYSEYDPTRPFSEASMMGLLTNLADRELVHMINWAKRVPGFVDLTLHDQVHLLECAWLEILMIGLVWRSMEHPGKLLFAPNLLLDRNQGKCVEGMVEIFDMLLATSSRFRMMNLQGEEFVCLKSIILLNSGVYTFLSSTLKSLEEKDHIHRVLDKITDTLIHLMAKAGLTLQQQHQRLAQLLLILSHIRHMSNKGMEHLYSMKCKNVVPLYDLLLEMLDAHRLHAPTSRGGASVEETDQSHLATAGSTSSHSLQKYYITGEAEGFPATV
Androgen receptor (Homo sapiens), sequence (P10275 whole entry, looked up): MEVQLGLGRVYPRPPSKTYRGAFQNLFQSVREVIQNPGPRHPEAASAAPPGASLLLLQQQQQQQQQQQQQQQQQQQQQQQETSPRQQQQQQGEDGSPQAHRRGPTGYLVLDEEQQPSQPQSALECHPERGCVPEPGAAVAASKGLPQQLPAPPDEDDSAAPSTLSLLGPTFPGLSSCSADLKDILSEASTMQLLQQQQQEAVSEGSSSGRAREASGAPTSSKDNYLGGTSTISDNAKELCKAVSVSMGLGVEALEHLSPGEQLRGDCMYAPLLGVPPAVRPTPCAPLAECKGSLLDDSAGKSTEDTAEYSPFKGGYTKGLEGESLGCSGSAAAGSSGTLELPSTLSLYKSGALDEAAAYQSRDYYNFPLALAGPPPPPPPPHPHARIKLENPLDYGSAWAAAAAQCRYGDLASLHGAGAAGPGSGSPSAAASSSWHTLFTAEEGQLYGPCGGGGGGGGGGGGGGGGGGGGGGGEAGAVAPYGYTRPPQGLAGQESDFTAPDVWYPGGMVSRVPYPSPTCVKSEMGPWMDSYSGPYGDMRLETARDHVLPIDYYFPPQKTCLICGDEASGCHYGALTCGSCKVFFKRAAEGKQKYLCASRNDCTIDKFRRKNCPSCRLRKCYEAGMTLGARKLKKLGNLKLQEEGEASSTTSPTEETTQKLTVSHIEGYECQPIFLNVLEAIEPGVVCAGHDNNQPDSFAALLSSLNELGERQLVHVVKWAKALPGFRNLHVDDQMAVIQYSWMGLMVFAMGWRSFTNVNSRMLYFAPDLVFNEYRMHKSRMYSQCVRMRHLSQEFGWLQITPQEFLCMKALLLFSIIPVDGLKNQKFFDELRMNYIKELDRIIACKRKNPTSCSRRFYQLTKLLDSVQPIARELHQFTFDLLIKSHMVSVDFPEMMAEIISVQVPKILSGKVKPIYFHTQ

O=C(O)/C=C/c1ccc(Cn2ccnc2)cc1
not listed: [19] | [20]
inactive: all other assays above

OCC(CO)(CO)COCC(CO)(CO)CO
not listed: [14] | [20]
inactive: all other assays above

CCCC(C)C(=O)O (configuration not stated)
not listed: [14] | [16] | [20]
inactive: all other assays above

CNC(=O)c1c(I)c(NC(=O)CCCCC(=O)Nc2c(I)c(C(=O)O)c(I)c(C(=O)NC)c2I)c(I)c(C(=O)O)c1I
not listed: [14] | [20]
inactive: all other assays above

CC(=O)c1ccc(C)cc1
not listed: [14] | [15] | [17] | [20]
inactive: all other assays above

CC(C)(C)C(=O)/C=C/c1ccc(Cl)cc1
not listed: [14] | [17] | [20]
inactive: all other assays above

CN(C)C(=O)Nc1ccccc1
not listed: [14] | [17] | [20]
inactive: all other assays above

Oc1ccc2c(c1)OC[C@@H](N1CCC(O)(c3ccc(F)cc3)CC1)[C@H]2O
active: [15] 2.37 µM
not listed: [14] | [20]
inactive: all other assays above

CO[Si](CCCNCCC[Si](OC)(OC)OC)(OC)OC
not listed: [14] | [20]
inactive: all other assays above

C(=C(c1ccccc1)c1ccccc1)c1ccccc1
not listed: [14] | [20]
inactive: all other assays above

CCC(=O)/C=C/c1ccc(OC)cc1
active: [15] 24.3 µM
not listed: [14] | [20]
inactive: all other assays above

CC(C)(O)C(=O)c1ccc(OCCO)cc1
not listed: [14] | [17] | [20]
inactive: all other assays above

COC[C@H](c1ccc(C(F)(F)F)cc1)N1CCN(C2(C)CCN(C(=O)c3c(C)ncnc3C)CC2)C[C@H]1C
not listed: [14] | [20]
inactive: all other assays above

O=C(O)c1cccc(C(=O)O)n1
not listed: [14] | [15] | [20]
inactive: all other assays above

CC(=O)OC(C)(C)C
not listed: [14] | [15] | [20]
inactive: all other assays above

C=C(C)[C@H]1CC=C(C)CC1
not listed: [14] | [17] | [18] | [20]
inactive: all other assays above

CCN(CC)C(=O)c1ccc(O)c(OC)c1
not listed: [15] | [20]
inactive: all other assays above

CC(C)COC(=O)C(C)C
not listed: [14] | [16] | [20]
inactive: all other assays above

CCC(=O)c1cccc(Cl)c1
not listed: [14] | [17] | [19] | [20]
inactive: all other assays above

COC(=O)CCCC(=O)O
not listed: [8] | [14] | [20]
inactive: all other assays above

Cc1ccccc1Br
not listed: [14] | [19] | [20]
inactive: all other assays above

CCCCN(CCO)CCO
not listed: [8] | [14] | [20]
inactive: all other assays above

C#CC(C)(O)CC(C)C (configuration not stated)
not listed: [14] | [17] | [19] | [20]
inactive: all other assays above

Oc1cc(O)c2c(c1)O[C@H](c1ccc(O)c(O)c1)[C@H](O)C2
not listed: [8] | [20]
inactive: all other assays above

N#CCc1ccccc1[N+](=O)[O-]
not listed: [14] | [19] | [20]
inactive: all other assays above

O=c1[nH]c2ccccc2c(=O)n1CCCl
not listed: [8] | [14] | [19]
inactive: all other assays above

CCC(C)OC(=O)N1CCCCC1CCO (configuration not stated)
not listed: [14] | [15] | [19] | [20]
inactive: all other assays above

CC(C)(C)OC(=O)N1C[C@@H](F)C[C@H]1C(=O)O
not listed: [8] | [14] | [20]
inactive: all other assays above

CC(CCO)CCCC(C)(C)O (configuration not stated)
not listed: [14] | [19] | [20]
inactive: all other assays above

CCCCC=O
not listed: [14] | [16] | [19] | [20]
inactive: all other assays above

C[C@H](O)C(=O)Nc1c(I)c(C(=O)NC(CO)CO)c(I)c(C(=O)NC(CO)CO)c1I
not listed: [8] | [20]
inactive: all other assays above
